# Assay outcomes (PubChem)
# USP10 inh = human USP10 deubiquitinase inhibition | Q14694 | purified USP10, Ub-rhodamine fluorescence, 60 min | inhibition, % at 20 µM | hit rate 1.1% among 47,000
# Target sequence (Q14694 whole entry, looked up): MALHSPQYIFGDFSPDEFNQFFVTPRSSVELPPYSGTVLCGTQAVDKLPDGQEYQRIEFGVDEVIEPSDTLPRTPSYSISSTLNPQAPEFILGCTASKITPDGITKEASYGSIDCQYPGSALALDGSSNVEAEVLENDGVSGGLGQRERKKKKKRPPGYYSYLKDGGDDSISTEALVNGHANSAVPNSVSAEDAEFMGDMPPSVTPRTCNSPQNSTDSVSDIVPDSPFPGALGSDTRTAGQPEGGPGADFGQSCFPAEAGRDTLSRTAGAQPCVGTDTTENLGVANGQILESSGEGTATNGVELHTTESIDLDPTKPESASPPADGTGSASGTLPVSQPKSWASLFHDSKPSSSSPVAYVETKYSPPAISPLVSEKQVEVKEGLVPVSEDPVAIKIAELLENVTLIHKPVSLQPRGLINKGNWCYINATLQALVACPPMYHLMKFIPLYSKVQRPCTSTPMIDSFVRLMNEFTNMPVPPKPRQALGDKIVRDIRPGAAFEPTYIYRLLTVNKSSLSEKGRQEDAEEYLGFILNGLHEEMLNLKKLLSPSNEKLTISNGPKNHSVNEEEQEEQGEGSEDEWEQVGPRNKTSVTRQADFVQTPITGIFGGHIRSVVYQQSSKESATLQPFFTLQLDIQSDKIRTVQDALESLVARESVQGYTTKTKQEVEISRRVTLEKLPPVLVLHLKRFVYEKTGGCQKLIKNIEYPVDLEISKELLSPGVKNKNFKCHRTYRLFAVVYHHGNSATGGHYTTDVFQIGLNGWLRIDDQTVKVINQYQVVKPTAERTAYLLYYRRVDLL
# USP8 inh = human USP8 deubiquitinase inhibition. P40818. purified USP8, Ub-rhodamine cleavage fluorescence, 30 min. inhibition, % at 20 µM. hit rate 4.2% among 47,000. AID 1645853
# USP17 block = inhibitors of human USP17 deubiquitinase; A8MUK1; inhibition, % at 50 µM; AID 1645855; purified USP17, Ub-rhodamine cleavage fluorescence, 3 h; hit rate 6.5% among 47,000
# USP28 block = blocks human USP28 ubiquitin-rhodamine cleavage | Q96RU2 | purified USP28, Ub-rhodamine cleavage fluorescence, 30 min | inhibition, % at 25 µM | hit rate 3% among 47,000 | AID 1645857
# USP30 inh = blocks human USP30 ubiquitin-rhodamine cleavage; Q70CQ3; purified USP30, Ub-rhodamine cleavage fluorescence; inhibition, % at 25 µM; hit rate 5.3% among 47,000; AID 1645860
# * hit, by the source's call; nt = not tested or not shown. Only some compounds are listed: those with a hit (about 13% of all), similar ones and a draw of the others. Rule as the data show it: active = inhibition above about 30%; inactive = the rest.
SMILES,USP10 inh,USP8 inh,USP17 block,USP28 block,USP30 inh
CC1=CC[C@]2(C)C[C@@H](O)[C@](O)(C(C)C)C2CC1 (stereo partly specified),2,6,1,1,32*
Cc1ccc2nc(CCc3cccc(NC(=O)c4ccc(C#N)cc4)c3)[nH]c2c1,1,-155,20,14,27
CCOc1cc2[nH]c(=O)n(CC3CCC(C(=O)N4CCC5(CC4)OCCO5)CC3)c(=O)c2cc1OCC (stereo unspecified),0,4,5,0,11
Cc1ccc(NC(=O)c2cn(-c3ncccc3-c3nc(C)no3)cn2)c(C)c1,-1,2,-10,-10,-24
NCCNC(=O)NC1CCN(c2nc(-c3cccnc3)nc3ccccc23)CC1,5,-85,-11,10,21
COc1ccc(OCCCn2c(CNC(=O)c3ccco3)nc3ccccc32)cc1,0,16,41*,9,48*
O=C(CN1CCC(S(=O)(=O)c2ccc(-c3cccs3)cc2)CC1)c1ccc(F)cc1,-7,-9,-3,-23,-145
COc1ccc2cc(C(C)C(=O)NCc3ccccc3)ccc2c1 (stereo unspecified),9,-12,12,28,42*
COc1ccc(CCNC(=O)Cn2c(=O)c3sccc3n(Cc3cc(=O)n4ccccc4n3)c2=O)cc1OC,-1,0,11,0,24
COc1cccc(Nc2nc3c(S(=O)(=O)c4ccccc4)nnn3c3ccccc23)c1,20,38*,85*,nt,nt
COc1cccc(C(=O)Nc2nc3ccc(S(=O)(=O)N4CCOCC4)cc3s2)c1OC,0,7,47*,nt,nt
COCc1cc(=O)n(Cc2ccccc2C)c(N2CCCC2)n1,1,1,nt,-6,-12
CCOCc1ccc(C(=O)N[C@H](C)c2nc3cc(-c4ccc(OC)cc4)ncn3n2)cc1,35*,4,13,22,41*
COc1cc(N2CCC3(CC2)CC(N(C)Cc2cccnc2)C3)ncn1,0,-59,0,11,10
COc1cccc(NS(=O)(=O)c2ccc(-c3cc(C)[nH]n3)s2)c1,3,8,5,2,-28
O=C(C1CCCC1)N1CCCN(Cc2noc(-c3ccccc3)n2)CC1,-3,-11,-23,-9,-33
Cc1ncc(-c2ccncc2)c(C2CCN(C(=O)Cc3ccc(F)cc3)CC2)n1,1,5,0,-1,-1
CCOc1ccc(CNC(=O)C(C)c2c(C)n[nH]c2C)cc1 (stereo unspecified),3,28,20,16,29
Cc1ccc2[nH]c(=O)c(CN(CC3COCCO3)C(=O)Nc3cccc(Cl)c3)cc2c1 (stereo unspecified),11,11,0,7,6
COc1cccc(Cn2nc3n(CC(C)C)c(=O)c4ccc(C(=O)NCC(C)C)cc4n3c2=O)c1,8,9,39*,29,65*
CCC(C)n1c(-c2ccccc2F)nc2nc3ccccc3nc21 (stereo unspecified),4,0,10,37*,35*
COc1ccc(CC(=O)N2CCC(Nc3cccnc3)C2)cc1 (stereo unspecified),-5,-4,42*,-19,-132
Cc1ccc(S(=O)(=O)N2CCCCC2)cc1C(=O)Oc1ccc(OCc2ccccc2)cc1,2,-3,5,5,20
Cc1ccc(Cn2c(=O)c3ccccc3n3c(CCC(=O)N4CCN(c5ccccn5)CC4)nnc23)cc1,18,-21,43*,27,55*
CC(C)(C)c1ccc(N(CC(N)=O)S(C)(=O)=O)cc1,-1,-20,11,3,34*
SMILES,USP10 inh,USP8 inh,USP17 block,USP28 block,USP30 inh
Fc1ccc(-c2noc([C@@H]3CCCN3Cc3ccccn3)n2)nc1,-6,12,-38,-29,-105
CCn1cc(C(=O)N2CC[C@H]3NC(=O)c4ccccc4OCC/C=C/C[C@H]3C2)cn1,1,-5,-4,-3,6
O=C(CN1CC[C@@]2(O)CCCC[C@H]2C1c1ccc2c(c1)OCO2)Nc1ccccc1 (stereo partly specified),-3,-19,-11,-7,-23
Cc1oc(-c2ccccc2)nc1CN(C)S(=O)(=O)c1ccc(F)cc1,5,14,26,26,28
O=C(N[C@H]1CCCc2ccccc21)c1cc(-c2ccco2)on1,-6,33*,47*,0,-155
COc1ccc(-c2nc3nc(C)c(Cc4ccccc4)c(=O)n3[nH]2)cc1,7,7,74*,19,51*
CCOc1ccc2c(c1)c(=O)c(C(=O)c1ccc(F)cc1)cn2CC(=O)Nc1ccccc1,28,38*,4,-1,0
COc1cc(C2CCN(C(=O)Nc3cccc(C)c3)CC2)on1,1,14,1,6,-15
COC(=O)c1ccc(C(=O)OC)c(NC(=O)c2nn(-c3ccccc3)c(=O)cc2OC)c1,2,1,37*,2,14
CC(=O)Nc1ccc([C@@H]2CN(Cc3ccc(F)cc3)C[C@]23CCCC(=O)N3)cc1,0,14,13,11,11
O=C(c1ccccc1F)N1CCC(NS(=O)(=O)c2ccc(Cl)cc2)CC1,0,-6,0,0,-1
Cc1cccc(-n2nnc(-c3nc(-c4ccccc4F)no3)c2N)c1C,-10,15,14,-1,-6
O=C1NC(c2ccccc2)=N[C@@]12CC[C@@H]1CN(Cc3cccc(Cl)c3)C[C@@H]12,2,-17,-20,2,2
CCc1ccccc1NC(=O)CN1C(=O)CSc2ncccc21,-2,-9,-27,-8,-62
Cc1ccc(Cn2c(=O)c3ccccc3n3c(CCC(=O)N4CCN(C(=O)c5ccco5)CC4)nnc23)cc1,0,0,42*,7,17
Cc1ccc(OCC(=O)Nc2cccc(-c3nc4ncccc4o3)c2)c(C)c1,0,0,20,16,59*
COc1ccc(CCNC(=O)c2cnc3c(-c4cccc(C)c4)c(C)nn3c2C)cc1OC,-1,3,0,39*,-17
Cc1nc(N2CCCCC2)ncc1C(=O)Nc1ccccc1F,0,8,1,6,-12
CCOc1ccc2c(c1)c(=O)c(C(=O)c1ccc(C)cc1)cn2CC(=O)Nc1ccc(C)c(C)c1,66*,92*,19,nt,nt
COC(=O)c1ccc(CSc2nnc(CNC(=O)COc3ccc(Cl)cc3)o2)o1,0,-8,-15,-7,-10
NS(=O)(=O)c1ccc(CNS(=O)(=O)c2ccc(-c3ccccn3)s2)cc1,5,2,nt,24,60*
CCCCNC(=O)C1Sc2nnc(-c3ccccc3)n2NC1c1ccccc1 (stereo unspecified),26,6,1,6,50*
O=C(NCCCS(=O)(=O)N1CCN(c2ncccn2)CC1)c1ccc(F)cc1,0,29,12,-2,18
CCN1CCC2(CC1)N=C(c1ccccc1)CC(c1cccc(OC)c1O)N2 (stereo unspecified),-8,60*,4,-2,-53
Cc1c2oc3c(C)ccc(C(=O)N[C@@H]4C(=O)N[C@H](C(C)C)C(=O)N5CCC[C@H]5C(=O)N(C)CC(=O)N(C)[C@@H](C(C)C)C(=O)O[C@@H]4C)c3nc-2c(C(=O)N[C@@H]2C(=O)N[C@H](C(C)C)C(=O)N3CCC[C@H]3C(=O)N(C)CC(=O)N(C)[C@@H](C(C)C)C(=O)O[C@@H]2C)c(N)c1=O,-3,-25,35*,-40,-158
C[C@@H]1C(=O)O[C@H]2CC34[C@H]5C[C@@H](C(C)(C)C)C36[C@@H](OC(=O)[C@@H]6O)OC4(C(=O)O5)[C@]21O (stereo partly specified),7,0,20,9,41*
